# Counter-ions that a name gives are not always drawn. ± gives the standard deviation of the averaged measurements.
# Test system: E. coli TESEC Alr+ wild-type control
# Experiment: growth (OD600 after 10 h); higher = more growth (less inhibition)
# Conditions: compound 0.1 mM; raw OD600 reference: median of DMSO wells 0.49, cell-free background 0.052
# Procedure: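 TESEC Mtb Alr E. coli (ΔaraC ΔtolC ΔentC Δalr ΔdadX, arabinose-inducible Mtb Alr) or the Alr+ wild-type control strain, grown in defined M9-fructose medium without D-alanine in 96-well plates with Prestwick library compounds at 0.1 mM and 1% DMSO. Low Alr induction is 0.1 µM arabinose and high induction is 10 mM arabinose.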
row,SMILES,growth
1,CCC(=O)O[C@H]1CC[C@H]2[C@@H]3CCC4=CC(=O)CC[C@]4(C)[C@H]3CC[C@]12C [Testosterone propionate],0.351 ± 0.039
2,C[C@]12Cc3c[nH]nc3C[C@@H]1CC[C@@H]1[C@@H]2CC[C@@]2(C)[C@H]1CC[C@]2(C)O [Stanozolol],0.47 ± 0.038
3,COc1cccc(C2(O)CCCCC2CN(C)C)c1 (stereo not given) [Tramadol hydrochloride],0.476 ± 0.013
4,O=[N+]([O-])O[C@@H]1CO[C@H]2[C@@H]1OC[C@@H]2O [Isosorbide mononitrate],0.548 ± 0.053
5,CC(C)c1cccc(C(C)C)c1O [Propofol],0.55 ± 0.038
6,O=C1CC[C@@]2(O)[C@H]3Cc4ccc(O)c5c4[C@@]2(CCN3CC2CC2)[C@H]1O5 [Naltrexone hydrochloride dihydrate],0.496 ± 0.022
7,COc1ccc(CCN2CCC(Nc3nc4ccccc4n3Cc3ccc(F)cc3)CC2)cc1 [Astemizole],0.0478 ± 0.00075
8,CCC1(c2cccc(O)c2)CCCCN(C)C1 (stereo not given) [Meptazinol hydrochloride],0.643 ± 0.03
9,CC(C)CC(N(C)C)C1(c2ccc(Cl)cc2)CCC1 (stereo not given) [Sibutramine HCl],0.602 ± 0.091
10,CC(=O)NC1CCSC1=O (racemic) [N-Acetyl-DL-homocysteine Thiolactone],0.406 ± 0.015
11,CN1[C@@H]2CC[C@H]1C[C@@H](OC1c3ccccc3CCc3ccccc31)C2 [Deptropine citrate],0.04883 ± 0.00038
12,CO[C@]12C[C@@H](COC(=O)c3cncc(Br)c3)CN(C)[C@@H]1Cc1cn(C)c3cccc2c13 [Nicergoline],0.481 ± 0.049
13,C[N+]12CCC(CC1)C(OC(=O)C(O)(c1ccccc1)c1ccccc1)C2 (stereo not given) [Clidinium bromide],0.611 ± 0.031
14,CN[C@@H]1[C@@H](O)[C@@H](O[C@@H]2[C@@H](O)[C@H](O[C@H]3O[C@H](CN)CC[C@H]3N)[C@@H](N)C[C@H]2N)OC[C@]1(C)O.CN[C@@H]1[C@@H](O)[C@@H](O[C@@H]2[C@@H](O)[C@H](O[C@H]3O[C@H]([C@@H](C)N)CC[C@H]3N)[C@@H](N)C[C@H]2N)OC[C@]1(C)O.CN[C@@H]1[C@@H](O)[C@@H](O[C@@H]2[C@@H](O)[C@H](O[C@H]3O[C@H]([C@@H](C)NC)CC[C@H]3N)[C@@H](N)C[C@H]2N)OC[C@]1(C)O [Gentamicine sulfate],0.0643 ± 0.0096
15,C[C@@]12N[C@@H](Cc3ccccc31)c1ccccc12 [(-)-MK 801 hydrogen maleate],0.564 ± 0.017
16,Clc1ccc(C(OCCN2CCCCC2)c2ccccc2)cc1 (stereo not given) [Cloperastine hydrochloride],0.413 ± 0.033
17,C#C[C@]1(O)CC[C@H]2[C@@H]3CCC4=CC(=O)CCC4=C3C=C[C@@]21CC [Gestrinone],0.287 ± 0.011
18,CCCC(C)C1(CC)C(=O)NC(=O)NC1=O (stereo not given) [Pentobarbital],0.432 ± 0.011
19,O=C(O)CCCc1ccc(N(CCCl)CCCl)cc1 [Chlorambucil],0.537 ± 0.095
20,NCC1(CC(=O)O)CCCCC1 [Gabapentin],0.565 ± 0.076

row,SMILES,growth
1,CC(=O)O[C@H]1C[C@@H]2CC[C@@H]3[C@H](CC[C@@]4(C)[C@H]3C[C@H]([N+]3(C)CCCCC3)[C@@H]4OC(C)=O)[C@@]2(C)C[C@@H]1[N+]1(C)CCCCC1 [Pancuronium bromide],0.506 ± 0.021
2,C[C@]12CC[C@@H](O)C[C@@H]1CC[C@@H]1[C@@H]2CC[C@]2(C)C(=O)CC[C@@H]12 [Androsterone],0.291 ± 0.016
3,CC[C@@H](C(N)=O)N1CCCC1=O [Levetiracetam],0.453 ± 0.03
4,CCC1(C)CC(=O)NC(=O)C1 [Bemegride],0.467 ± 0.024
5,"CCC1(c2ccc(N)cc2)CCC(=O)NC1=O (stereo not given) [Glutethimide, para-amino]",0.445 ± 0.022
6,Cc1cc(C(C#N)c2ccc(Cl)cc2)c(Cl)cc1NC(=O)c1cc(I)cc(I)c1O (stereo not given) [Closantel],0.128 ± 0.012
7,O=P1(N(CCCl)CCCl)NCCCO1 (stereo not given) [Cyclophosphamide],0.57 ± 0.069
8,C(#CCN1CCCC1)CN1CCCC1 [Tremorine dihydrochloride],0.696 ± 0.067
9,CN1C(=O)CCS(=O)(=O)C1c1ccc(Cl)cc1 (stereo not given) [Chlormezanone],0.615 ± 0.1
10,CN1C[C@H](CNC(=O)OCc2ccccc2)C[C@@H]2c3cccc4c3c(cn4C)C[C@H]21 [Metergoline],0.04927 ± 5.8e-05
11,C=CC[C@]1(O)CC[C@H]2[C@@H]3CCC4=CC(=O)CCC4=C3C=C[C@@]21C [Altrenogest],0.293 ± 0.0069
12,CCN(C)C(=O)Oc1cccc([C@H](C)N(C)C)c1 [Rivastigmine],0.504 ± 0.066
13,O=P1(NCCCl)OCCCN1CCCl (stereo not given) [Ifosfamide],0.517 ± 0.077
14,COc1ccc2c(c1)[C@]13CCCC[C@@H]1[C@H](C2)N(C)CC3 [Dextromethorphan hydrobromide monohydrate],0.469 ± 0.03
15,COc1ccc(C(CN(C)C)C2(O)CCCCC2)cc1 (stereo not given) [Venlafaxine],0.438 ± 0.018
16,NC(=O)C[S+]([O-])C(c1ccccc1)c1ccccc1 (stereo not given) [Modafinil],0.634 ± 0.016
17,CCN[C@@H](C)Cc1cccc(C(F)(F)F)c1 [Dexfenfluramine hydrochloride],0.466 ± 0.025
18,CCC(COC(=O)c1cc(OC)c(OC)c(OC)c1)(c1ccccc1)N(C)C (stereo not given) [Trimebutine],0.255 ± 0.018
19,C[N+]1(C)[C@@H]2CC[C@H]1C[C@@H](OC(=O)C(CO)c1ccccc1)C2 (stereo not given in full) [Methylatropine nitrate],0.707 ± 0.049
20,CC(C)C[C@H](CN)CC(=O)O [Pregabalin],0.614 ± 0.019

# — the supplement of paper PMC9262897, “Low-cost anti-mycobacterial drug discovery using engineered E. coli” (Nature Communications, 2022)
